Source: PubChem BioAssay (National Center for Advancing Translational Sciences (NCATS))
NS1 inh: inhibitors of influenza NS1 protein function; Potency, µM (top dose mostly 46.1 µM), without a hit: at the top dose activity, positive = more growth; hit rate 0.4% among 270,000; calls by dose curve; note: actives are rising curves; nearly all actives have a fitted effect of over 50% in size
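Read-out: OD600 growth recovery of NS1-expressing budding yeast. Cells grown overnight at 30C in -URA glucose medium, washed, resuspended and diluted 1:100 in 2% galactose assay medium, pH 6.0. Same strain lacking NS1 served as positive control.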
HCV inh: blocks hepatitis C virus; Huh7.5.1 HCVcc-Cre infection, luciferase reporter, 44 h; Potency, µM (doses to about 41.8 µM), inactives show top-dose activity change, negative = inhibition, usual class: inhibitors; hit rate 3.4% among 340,000; AID 651820; note: % is set by controls: 0 for no effect and ±100 for the full control effect
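Antiviral activity was scored by luciferase reporter output from cells infected with HCVcc-Cre (~0.5 moi) in presence of compound, 44 h infection period, cells seeded 1,000/well 4 h prior.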
Vaccinia Venus: vaccinia inhibition (Venus reporter) | Potency, µM (series often up to 36.5 µM), inactives show at the highest dose activity change, negative = inhibition, actives largely listed as inhibitors | hit rate 0.46% among 330,000 | Vaccinia virus Venus reporter expression, fluorescence; calls by dose curve; tested in A549 cells; note: % is set by controls: 0 for no effect and ±100 for the full control effect; nearly all actives have a fitted effect of over 30% in size
Pf growth 48h: P. falciparum growth inhibition at 48 hours (one generation) | Potency, µM (titrated, usually from 28.7 µM), inactives show top-dose activity change, negative = inhibition, actives largely listed as inhibitors | hit rate 5.9% among 310,000 | P. falciparum luciferase growth in erythrocytes, 48 h; note: % is set by controls: 0 for no effect and ±100 for the full control effect
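A one-generation exposure of luciferase-tagged malaria parasites in RPMI 1640/Albumax erythrocyte culture, 37 C and 5% CO2. Inhibition is inferred from decreased luminescence after adding detection reagent.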
Pf growth 96h: P. falciparum growth inhibition at 96 hours. P. falciparum luciferase reporter growth, 96 h. Potency, µM (titrated, usually from 28.7 µM), inactives show at the top dose activity change, negative = inhibition, hits mostly inhibitors. hit rate 6.9% among 320,000; note: % is set by controls: 0 for no effect and ±100 for the full control effect
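Luminescence readout: decreased luciferase signal marks inhibited growth of reporter-expressing P. falciparum in infected red cells (2% hematocrit, 0.05% parasitemia final), exposed to compound two generations (96 h, 37 C, 5% CO2).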
VACV mCherry inh: vaccinia inhibition (mCherry reporter); Potency, µM (highest dose often 36.5 µM), inactives show top-dose activity change, negative = inhibition, actives largely listed as inhibitors; Vaccinia virus mCherry reporter infection, fluorescence; hit rate 0.63% among 310,000; AID 720579; calls by dose curve; tested in A549 cells; note: % is set by controls: 0 for no effect and ±100 for the full control effect; nearly all actives have a fitted effect of over 35% in size
Starred values were filed as active, the others as inactive; i = inactive; ? = inconclusive; / = no result given. Shown are actives, neighbours in structure and some others; about 11% of the full set was active somewhere. Unless noted, calls come from the whole dose curve; as a rule, active = well fitted inhibition curve with a large enough effect; inconclusive = small, poorly fitted or top-dose-only effect, or another doubt; inactive = no such curve, though single readings can be large or run the other way. Potency is the fitted concentration of half-maximal effect.

SMILES	NS1 inh	HCV inh	Vaccinia Venus	Pf growth 48h	Pf growth 96h	VACV mCherry inh
COc1ccccc1CNS(=O)(=O)c1cccc(S(=O)(=O)N2CCOCC2)c1	-10.1%	-11.7%	-13.1%	-17.9%	/	-9.7%
O=C(O)c1ccccc1-c1ccc(C=C2C(=O)N(c3ccccc3)C(=S)N(c3ccccc3)C2=O)o1	22.0%	-2.8%	/	24.3%	11.7µM*	/
COc1ccc(Sc2ccc(NC(=O)c3ccccc3Cl)cc2C#N)cc1	13.0%	11.2µM*	-28.9%	16.9%	13.0%	/
CCOc1ccc(-c2nc(CSCC(=O)NCC3CCCO3)c(C)o2)cc1 (stereo not given)	-22.6%	-18.5%	-17.5%	42.9%	13.1µM*	i
CCC1CN(C(=O)N2CCC(C(=O)NCCc3ccc(OC)c(OC)c3)CC2)c2ccccc2O1 (stereo not given)	-4.6%	-22.3%	-11.6%	?	-26.1%	-5.3%
Cc1noc(C)c1S(=O)(=O)N(C)C[C@H]1Oc2ccc(NS(=O)(=O)c3cn(C)cn3)cc2C(=O)N([C@H](C)CO)C[C@@H]1C	/	3.55µM*	-9.9%	/	/	i
COc1ccc(CNc2cccc3[nH]c(C(F)(F)F)nc23)cc1	1.0%	3.16µM*	-6.5%	1.65µM*	21.4%	?
CCCCNC(=O)[C@@](CC)(ONc1ccccc1C(F)(F)F)c1cccc2ccccc12	/	5.8%	-6.4%	8.28µM*	?	-12.1%
Clc1ccc(CCC(Cn2ccnc2)Sc2c(Cl)cccc2Cl)cc1 (stereo not given)	/	?	-21.7%	1.47µM*	0.928µM*	-7.1%
O=[N+]([O-])c1ccc(N2CCN(S(=O)(=O)c3ccccc3)CC2)cc1NCc1cccnc1	14.4%	19.1%	17.8µM*	9.28µM*	-0.5%	/
O=C(Cn1nnc(-c2ccc(N3CCOCC3)cc2)n1)OC1CCCCC1	-10.5%	4.2%	/	234.7%	7.38µM*	/
Cc1cc(C(=O)COC(=O)Cc2n[nH]c(=O)c3ccccc23)c(C)n1CC(F)(F)F	/	-3.1%	-8.8%	-13.6%	?	-19.9%
O=C(NC1CCCCC1)c1ccc(NS(=O)(=O)c2cccc3cccnc23)cc1	-13.2%	?	/	?	31.2%	/
COCCn1nnnc1C(c1cc2cc(C)cc(C)c2[nH]c1=O)N1CCN(c2ccccc2F)CC1 (stereo not given)	-0.3%	5.9%	-5.5%	11.7µM*	?	-17.8%
CC1(C)CC(=O)c2cc(OCC(=O)NCCCN3CCN(c4ccc(F)cc4)CC3)ccc2O1	4.8%	10µM*	/	?	9.9%	/
CC(=O)Nc1ccc(S(=O)(=O)NNC(=O)CCC(=O)NCc2ccccc2)cc1	/	0.8%	/	/	/	/
COc1ccc(-n2c(C)cc(C(=O)C[N+]34CCN(CC3)CC4)c2C)cc1	/	1.5%	-7.0%	-15.8%	5.86µM*	i
CCS(=O)(=O)c1ncc(Cl)c(C(=O)Nc2ccc(S(=O)(=O)N3CCCC(C)C3)cc2)n1 (stereo not given)	5.4%	12.6µM*	?	11.4%	18.4%	?
CCCCCOc1ccc(C(=O)C(c2ccccc2)N2CCOCC2)cc1 (stereo not given)	-9.4%	0.1%	-20.2%	?	?	-25.8%
CCOCCCn1c(=NC(=O)c2ccc(OC)c(OC)c2)c(C#N)cc2c(=O)n3cccc(C)c3nc21	1.7%	-25.3%	/	2.33µM*	/	/
O=C(COc1c(Cl)cccc1Cl)NN1C(=O)CSC1=S	/	4.8%	/	22.9%	66.3%	/
O=S(=O)(NCc1ccccc1)c1cccc(S(=O)(=O)N2CCOCC2)c1	-0.2%	-1.6%	/	/	0.0586µM*	/
Cc1ccc2nc(SCC(=O)NCc3ccco3)c(C#N)cc2c1	1.1%	0.1%	?	71.3%	42.2%	i
COc1cc(-c2nnc(COC(=O)c3cc(C)nc4ccc(C)cc34)o2)cc(OC)c1OC	6.6%	-1.0%	4.8%	/	14.7µM*	/
O=C(O)/C=C/c1cccc(NC(=O)c2ccc(Cl)cc2)c1	-1.1%	9.8%	-7.2%	0.329µM*	4.6%	-13.7%
SMILES	NS1 inh	HCV inh	Vaccinia Venus	Pf growth 48h	Pf growth 96h	VACV mCherry inh
Cc1nn(Cc2noc(C(=O)NCCc3ccccn3)n2)c(C)c1Br	-4.1%	-13.3%	-12.7%	-5.6%	18.8%	i
CC(=O)N1CCN(C(=S)NC(=O)c2c(-c3ccccc3Cl)noc2C)CC1	/	-1.9%	1.8%	7.9%	?	0.1%
COC(=O)C1=C(c2c(C)noc2C)C[C@@H]2CC[C@H]1N2C(=O)N1CCc2cc(OC)c(OC)cc2C1	/	20.6%	-5.8%	14.7µM*	?	i
Cc1ccc(C(=O)OCC(=O)N2CCOCC2)cc1	-16.3%	6.8%	5.9%	145.3%	110.6%	14.7%
CCOC(=O)c1c2c(n3ccccc13)C(=O)c1ccccc1C2=O	-14.6%	/	30.5%	/	/	?
O=C(CCCc1nc(-c2ccc(Cl)cc2)no1)NC1CCCCC1	-13.7%	7.08µM*	-12.5%	11.3%	8.1%	-11.1%
Oc1c(N=NC(=S)Nc2ccccc2F)c2ccccc2n1Cc1ccccc1F	/	12.6µM*	/	?	-45.0%	/
C#CC[N+](C)(C)CC#Cc1ccc(Cl)cc1	-3.3%	-20.3%	?	1.65µM*	?	?
CN1CCN(c2ccc(S(=O)(=O)N3CCCCC3)cc2NC(=O)CCc2ccccc2)CC1	/	-20.6%	/	9.28µM*	?	/
Cc1cccc(OCCCC(=O)Nc2ccccc2C(F)(F)F)c1	-3.9%	13.2%	-7.9%	-5.3%	?	-11.2%
CC1CCc2sc3ncn4nc(C(=O)NCc5ccco5)nc4c3c2C1 (stereo not given)	-34.4%	?	-7.0%	15.0%	5.9%	-10.5%
COc1ccc(NC(=O)Cn2c(-c3ccccc3)cn(-c3ccc(C)cc3)c2=O)cc1	2.0%	8.0%	2.8%	/	32.3%	i
COc1ccc(N2CCN(CCCNC(=O)C(=O)c3c(C)n(C)c4ccccc34)CC2)cc1	3.4%	?	/	?	14.7µM*	/
CCOC(=O)Nc1ccc2c(CN3CCN(S(=O)(=O)c4ccccc4F)CC3)cc(=O)oc2c1	/	?	-22.1%	9.28µM*	10.4µM*	?
CS(=O)(=O)N(CC(=O)Nc1ccccc1-c1ccccc1)c1ccccc1	/	-0.3%	-4.5%	-2.2%	?	-12.1%
COc1cc(C(=O)NC(=S)N(CCc2ccccc2)CCc2ccccc2)cc(OC)c1OC	22.0%	?	-21.0%	10.4µM*	11.7µM*	-5.5%
O=C(COc1ccccc1)Nc1ccccc1N1CCCCC1	-45.9%	?	-19.2%	?	3.8%	-16.6%
CCOC(=O)Nc1ccc2c(COC(=O)CNS(=O)(=O)c3ccc(NC(C)=O)cc3)cc(=O)oc2c1	7.5%	-23.1%	-1.7%	30.8%	42.5%	-13.2%
Cc1ccc([C@H]2C[C@@H](O)[C@H](n3cc(C4CC4)nn3)CN2Cc2cccs2)cc1	/	/	-27.5%	/	/	i
COc1cc([C@@H]2c3cc4c(cc3C(O[C@@H]3O[C@@H]5COC(c6cccs6)O[C@H]5[C@H](O)[C@H]3O)C3COC(=O)[C@@H]32)OCO4)cc(OC)c1O (stereo not given in full)	/	/	?	/	/	2µM*
CC(=O)O[C@]1(C(C)=O)CC[C@H]2[C@@H]3C=C(Cl)C4=CC(=O)[C@@H]5C[C@@H]5[C@]4(C)[C@H]3CC[C@@]21C	/	7.1%	?	10.7µM*	8.49µM*	?
Cc1[nH]n(-c2ccccc2)c(=O)c1N=O	-51.8%	3.2%	-5.9%	-4.7%	?	-2.1%
